Our source for the growth values is PubChem BioAssay (NCI).

The panel holds about 83,000 compounds, 20% with a hit somewhere; the sample as a whole holds those more often.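 Assay: single dose, 48 h. Readout: percent growth (0 = no net growth; negative = cell death). Active: <10.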 Unmarked numbers belong to inactive results. The source made the active and inactive calls.

Some test systems named below: SR leukemia; RPMI-8226 leukemia; OVCAR-8 ovarian; OVCAR-5 ovarian; OVCAR-4 ovarian; SK-OV-3 ovarian; OVCAR-3 ovarian; NCI/ADR-RES ovarian; T-47D breast; SW-620 colon; MCF7 breast; HCT-116 colon; HCC-2998 colon; KM12 colon; HS 578T breast; BT-549 breast; MDA-MB-435 melanoma.
Holding throughout (experiment): NCI-60 one-dose screen, 48 h (100 = growth as untreated, 0 = no growth, -100 = all killed)
What all share (details): 10 µM

On to `Cc1ccc(/C(CS(=O)(=O)c2ccc(C)cc2)=N\O)cc1`, for which the growth in the assay with SR leukemia was 83.7%; with RPMI-8226 leukemia, 96.6%; with OVCAR-8 ovarian it was 97.2%; in the assay on OVCAR-5 ovarian, 90.9%; in the assay with OVCAR-4 ovarian it was 96.1%; in the assay with SK-OV-3 ovarian it was 112%. The growth was 118% with OVCAR-3 ovarian; 106% in the assay with NCI/ADR-RES ovarian; 103% in the assay with T-47D breast; 106% in the assay with SW-620 colon; 91.3% in the assay with MCF7 breast; 103% with HCT-116 colon. Also, the growth is 103% with HCC-2998 colon and 115% in the assay with KM12 colon.
As for `Cc1nn2c(/C=C3/C(=O)Nc4ccc(Cl)cc43)c(-c3ccccc3)nc2s1`, the growth with SR leukemia was -12.7% (active); with RPMI-8226 leukemia it was 23.7%; with OVCAR-8 ovarian, 14.6%; with OVCAR-5 ovarian, 73.6%; in the assay with OVCAR-4 ovarian it was -52.3% (active); in the assay on SK-OV-3 ovarian it was -0.11% (active). The growth was 9.92% (active) in the assay on OVCAR-3 ovarian; -6.37% (active) in the assay with HS 578T breast; 38.3% with NCI/ADR-RES ovarian; -1.58% (active) in the assay with T-47D breast; 48.8% in the assay with BT-549 breast; 44.4% in the assay with MDA-MB-435 melanoma. Also, the growth is 44.2% in the assay with SW-620 colon, 38.5% in the assay with MCF7 breast, 7.12% (active) with HCT-116 colon and 59.1% in the assay with KM12 colon.
With `O=C(CSc1nnc(-c2ccc(Cl)cc2)o1)c1ccccc1`, the growth with SR leukemia is 94%; in the assay with RPMI-8226 leukemia, 96.4%; in the assay with OVCAR-8 ovarian it was 96.2%; with OVCAR-5 ovarian it was 97.7%; in the assay on OVCAR-4 ovarian it was 112%; in the assay with SK-OV-3 ovarian it was 102%. Moreover, the growth with OVCAR-3 ovarian was 102%; in the assay on HS 578T breast, 101%; in the assay with NCI/ADR-RES ovarian, 94.9%; in the assay on T-47D breast, 93%; with BT-549 breast, 98.3%; in the assay with SW-620 colon, 107%. Further, the growth in the assay with MCF7 breast is 102%; in the assay with HCT-116 colon, 92.2%; in the assay on HCC-2998 colon, 87.5%; in the assay with KM12 colon, 96.3%.
With `Nc1ccn([C@@H]2O[C@H](COP(=O)(O)O[C@@H]3C[C@H](n4cc(F)c(=O)[nH]c4=O)O[C@@H]3COP(=O)(O)O[C@@H]3C[C@H](n4cc(F)c(=O)[nH]c4=O)O[C@@H]3COP(=O)(O)O[C@@H]3C[C@H](n4cc(F)c(=O)[nH]c4=O)O[C@@H]3COP(=O)(O)O[C@@H]3C[C@H](n4cc(F)c(=O)[nH]c4=O)O[C@@H]3COP(=O)(O)O[C@@H]3C[C@H](n4cc(F)c(=O)[nH]c4=O)O[C@@H]3COP(=O)(O)O[C@@H]3C[C@H](n4cc(F)c(=O)[nH]c4=O)O[C@@H]3COP(=O)(O)O[C@@H]3C[C@H](n4cc(F)c(=O)[nH]c4=O)O[C@@H]3COP(=O)(O)O[C@@H]3C[C@H](n4cc(F)c(=O)[nH]c4=O)O[C@@H]3COP(=O)(O)O[C@@H]3C[C@H](n4cc(F)c(=O)[nH]c4=O)O[C@@H]3COP(=O)(O)O[C@@H]3C[C@H](n4cc(F)c(=O)[nH]c4=O)O[C@@H]3COP(=O)(O)OCCOCCOCCOCCOCCOCCO)[C@H](O)C2O)c(=O)n1` (stereo not given in full), the growth is 44.3% in the assay on SR leukemia; 50.1% with RPMI-8226 leukemia; 40.7% in the assay with OVCAR-8 ovarian; 89.9% in the assay with OVCAR-5 ovarian; 84% with OVCAR-4 ovarian; 32% in the assay with SK-OV-3 ovarian. For the same compound, the growth with OVCAR-3 ovarian was 64.5%; with NCI/ADR-RES ovarian, 39.5%; in the assay with T-47D breast, 80.5%; in the assay with BT-549 breast, 48.7%; in the assay with MDA-MB-435 melanoma, 61.4%; in the assay on SW-620 colon, 58.2%. The growth in the assay on MCF7 breast is 19.4%; with HCT-116 colon, 20.4%; in the assay on HCC-2998 colon, 50.4%; in the assay on KM12 colon, 47%.
With `Cc1ccc2c(c1)-c1cc(C)nn1-c1ccc(C#N)cc1O2`, the growth in the assay on SR leukemia is 28%; with RPMI-8226 leukemia it was 54.3%; with OVCAR-8 ovarian, 70.4%; in the assay with OVCAR-5 ovarian it was 94.1%; in the assay on OVCAR-4 ovarian, 76.9%; in the assay on SK-OV-3 ovarian it was 53.3%. Besides, the growth is 61.8% with OVCAR-3 ovarian; 56.4% in the assay on HS 578T breast; 40.1% with NCI/ADR-RES ovarian; 51.8% in the assay on T-47D breast; 78.5% in the assay on BT-549 breast; 8.67% (active) in the assay with MDA-MB-435 melanoma. In addition, the growth is 41% in the assay with SW-620 colon, 42% in the assay on MCF7 breast, 27.6% in the assay with HCT-116 colon and 56.9% with KM12 colon.
`COc1ccc(NC(=O)CCn2cnc3c(cc(-c4ccccc4)n3-c3ccccc3)c2=O)cc1`: the growth in the assay on SR leukemia is 95.7%; in the assay on RPMI-8226 leukemia it was 93.4%; with OVCAR-8 ovarian it was 102%; in the assay with OVCAR-5 ovarian, 94.7%; with OVCAR-4 ovarian, 72.1%; in the assay with SK-OV-3 ovarian it was 58.1%. The growth in the assay with OVCAR-3 ovarian was 98%; with HS 578T breast it was 46%; in the assay with NCI/ADR-RES ovarian, 63%; with T-47D breast it was 90.8%; with BT-549 breast, 92.2%; with MDA-MB-435 melanoma, 96%. Also, the growth in the assay with MCF7 breast was 83.3%; in the assay with HCT-116 colon, 91.4%; with HCC-2998 colon, 96.3%; in the assay on KM12 colon, 110%.
For `CCCCCCCCCCN=C(c1ccc(N(C)C)cc1)c1ccc(N(C)C)cc1`, the growth in the assay on SR leukemia was 23%; in the assay on RPMI-8226 leukemia it was 24.3%; in the assay with OVCAR-8 ovarian it was 30.9%; in the assay with OVCAR-5 ovarian, 71.5%; in the assay on OVCAR-4 ovarian it was 59.8%; with SK-OV-3 ovarian it was 16.6%. Besides, the growth in the assay on OVCAR-3 ovarian is 2.1% (active); with HS 578T breast, 26.7%; in the assay on NCI/ADR-RES ovarian it was -3.13% (active); in the assay on T-47D breast, 20.7%; in the assay on BT-549 breast, 38.1%; with MDA-MB-435 melanoma, -14.2% (active). For the same compound, the growth with SW-620 colon is 16.8%; in the assay on MCF7 breast, 11.9%; with HCT-116 colon, 15.3%; with HCC-2998 colon, 52.6%; with KM12 colon, 27.8%.
With `COc1cc2ccnc(C=O)c2cc1OC`, the growth in the assay with SR leukemia was 1.19% (active); in the assay with RPMI-8226 leukemia it was 50.6%; in the assay with OVCAR-8 ovarian, 44.2%; in the assay on OVCAR-5 ovarian, 93.1%; with OVCAR-4 ovarian it was 80.9%; in the assay on SK-OV-3 ovarian it was 106%. The growth in the assay on OVCAR-3 ovarian was 24.9%; in the assay on HS 578T breast, 93.4%; in the assay on NCI/ADR-RES ovarian, 54.4%; in the assay with T-47D breast, 60.7%; with BT-549 breast, 56.3%; in the assay with MDA-MB-435 melanoma it was 31.1%. The growth was 30.2% in the assay with SW-620 colon; 23.8% with MCF7 breast; 9.15% (active) with HCT-116 colon; 104% in the assay on HCC-2998 colon; 92.1% in the assay with KM12 colon.
Regarding `Cc1nc2ccc(-n3c(-c4ccc(Cl)cc4)nc4ccccc4c3=O)cc2n1Cc1ccccc1`, the growth is 86.7% in the assay with SR leukemia; 64.6% with RPMI-8226 leukemia; 93.4% with OVCAR-8 ovarian; 118% with OVCAR-5 ovarian; 90.7% with OVCAR-4 ovarian; 87.3% in the assay with SK-OV-3 ovarian. The growth is 99.6% with OVCAR-3 ovarian; 101% with HS 578T breast; 94.9% in the assay on NCI/ADR-RES ovarian; 78.8% with T-47D breast; 83.3% with BT-549 breast; 97.2% with MDA-MB-435 melanoma. In addition, the growth in the assay with SW-620 colon is 93.7%; with MCF7 breast, 85%; in the assay on HCT-116 colon it was 93%; in the assay with HCC-2998 colon it was 107%; in the assay with KM12 colon, 97.8%.
